This note sets out measurements from PubChem BioAssay.

Several values for one entry are separate records, joined by “and”; a condition that tells them apart may be missing. Equal entries are not always repeated. For some assays here: Entries with a potency or affinity are not part of this list. Activity calls are given as the source filed them.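 Rule for the calls, unless noted: active = compounds whose cell count with miR-34 switched on is under 0.7 times the count with it off; inactive = the rest.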

The nature of assay [1]: liver-stage malaria parasite growth inhibition, primary screen, cell-based, HepG2, luciferase luminescence, HepG2 viability (AID 624349; in the data active = parasite load remaining mostly below about 12%, no sharp cut-off; inactive = mostly above about 10%;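 note: 100% = mean of DMSO negative control wells on the same plate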). The settings on record: P. berghei liver stage in HepG2, luciferase luminescence, concentration not given here; parasite load remaining: stronger effect = lower value; viability: measured here: HepG2 viability without parasites.
The nature of assay [2]: sensitizers of A549 cells to miR-34 induction, primary screen, imaging, A549 dox-inducible miR-34, nuclei and caspase counts (AID 1347080). The settings on record: A549 miR-34 inducible, Hoechst nuclei count, 48 h.
Assay [3] can be described thus: survival rescue of mitochondrial mutant cells in low glucose, primary screen, MELAS cybrids, Rieske KO mouse fibroblasts, CellTiter-Glo (AID 1508586;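 active = mean z-score across replicates of 1.96 or higher in either the MELAS or the Rieske mutant cell line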;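 note: z relative to plate mean and SD of compound and empty wells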). On the technique in general: ATP-based viability assays read luminescence as a measure of living cells.
The nature of assay [4]: kinase inhibitors against Plasmodium liver-stage infection, cell-based, known kinase inhibitor set, luminescence, hepatoma host viability (AID 624392; call rule not given here;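 note: infected cells incubated roughly two days before readout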). Particulars: Plasmodium liver stage in hepatoma cells, luciferase luminescence, concentration not given here; liver cell % of control: measured here: host liver cell viability; parasite % of control: stronger effect = lower value.
Assay [5] in a line: polyglutamine-triggered caspase-3 activation inhibitors, cell-based (AID 1583). The settings on record: polyglutamine-induced caspase-3 activation, cell assay; stronger effect = higher value;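 tested at 10 µM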.
A short description of assay [6]: suppressors of polyQ aggregation in yeast, 75Q-TubU reporter (AID 1593). Particulars: Yeast 75Q polyglutamine aggregation reporter.
Assay [7] in a line: rescue of polyQ-huntingtin neuronal dysfunction in worms, whole organism, C. elegans mechanosensory neurons, N-terminal huntingtin (AID 1599). Particulars: touch response, stronger effect = higher value.
The nature of assay [8]: inhibitors of mitochondrial cytochrome c release, biochemical, purified mitochondria (AID 1603).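 Note: mouse liver mitochondria challenged with calcium chloride; signal normalized to the plate average as 100%.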 The settings on record: stronger effect = lower value.
Assay [9] can be described thus: inhibitors of polyQ protein aggregation (AID 1604). The settings on record: polyglutamine-induced protein aggregation inhibition assay; stronger effect = higher value; tested at 2.5 µM.
A short description of assay [10]: enhancers of glutamate uptake in motor neurons, MN-1 cell line (AID 1612).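 Note: tested at 1 µM final; 0% = mean of DMSO vehicle wells on each plate; positive means more glutamate uptake than control and negative means less.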 The settings on record: MN-1 motor neuron cells, stronger effect = higher value.
The nature of assay [11]: reducers of polyQ inclusions in PC12 cells, cell-based, NGF-treated PC12, GFPQ80 (AID 1614).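 Note: lower means fewer inclusions and 0 means no inclusions at all.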 The settings on record: PC12 NGF-treated GFP-polyQ80 inclusion reduction.
The nature of assay [12]: suppressors of polyglutamine aggregation in yeast, 75Q-TubH (AID 1616). Particulars: S. cerevisiae 75Q-TubH polyglutamine aggregation suppression; stronger effect = higher value.
Assay [13] in a line: viability rescue of complex I mutant cybrids, primary screen, cell-based, galactose medium, ATP luminescence (AID 1645843;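 active = z-score of at least 1.8 in each of two replicates, scored against plate mean and spread of sample wells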;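 note: positive z means more ATP and so rescue of galactose-driven cybrid death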). Particulars: complex I mutant cybrid cells, 72 h, stronger effect = higher value.
Assay [14] can be described thus: hESC survival regulators, cell-based (AID 493140; call rule not given here;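 note: cells exposed to compounds for four days before counting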). The settings on record: human embryonic stem cell survival screen; stronger effect = higher value.
Assay [15] addresses NAD(+) hydrolase SARM1 (Homo sapiens) (UniProt Q6SZW1). Nature of the assay: SARM1 TIR NADase inhibitors, cell lysate, NAD-Glo luminescence (AID 1508614;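 active = compound whose remaining NAD level is above about 45 nM, limit read from the data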;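 note: higher remaining NAD means stronger inhibition of SARM1 NADase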). Particulars: SAM-TIR HEK293T lysate NADase, at 1 µM, stronger effect = higher value.
[16] abbreviates: stronger effect = lower value, cell number ratio, induced over uninduced.
Setting [17] is: measured here: relative caspase fold change +Dox/-Dox.
The mark [18] stands for this setting: measured here: total cells with miR-34 induction, stronger effect = lower value.
The mark [19] stands for this setting: measured here: total cells without miR-34 induction.
[20] abbreviates: MELAS cybrid survival, CellTiter-Glo 48 h, stronger effect = higher value.
Where [21] appears, read: Rieske KO mouse fibroblast survival, CellTiter-Glo 72 h.

Sequence of NAD(+) hydrolase SARM1 (Homo sapiens) (Q6SZW1 whole entry, looked up): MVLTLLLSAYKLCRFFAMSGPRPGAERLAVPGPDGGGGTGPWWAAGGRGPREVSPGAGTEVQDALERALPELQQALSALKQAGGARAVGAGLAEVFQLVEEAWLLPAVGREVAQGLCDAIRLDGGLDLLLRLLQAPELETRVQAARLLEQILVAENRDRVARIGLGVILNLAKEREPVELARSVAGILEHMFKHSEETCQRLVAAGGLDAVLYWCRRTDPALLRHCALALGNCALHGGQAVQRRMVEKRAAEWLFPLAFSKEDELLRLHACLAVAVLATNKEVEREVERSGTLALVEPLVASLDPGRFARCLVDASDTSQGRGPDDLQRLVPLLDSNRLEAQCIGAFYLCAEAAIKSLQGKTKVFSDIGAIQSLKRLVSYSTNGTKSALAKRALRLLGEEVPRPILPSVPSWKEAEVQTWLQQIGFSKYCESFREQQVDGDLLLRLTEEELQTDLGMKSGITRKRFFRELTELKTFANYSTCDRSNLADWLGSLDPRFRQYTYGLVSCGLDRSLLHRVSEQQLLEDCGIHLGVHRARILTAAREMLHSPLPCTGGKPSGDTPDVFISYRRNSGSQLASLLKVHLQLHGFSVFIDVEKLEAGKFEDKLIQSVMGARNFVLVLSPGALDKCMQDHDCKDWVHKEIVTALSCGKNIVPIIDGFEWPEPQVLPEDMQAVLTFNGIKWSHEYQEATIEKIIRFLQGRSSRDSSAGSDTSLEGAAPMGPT

In general, viability refers to a read-out of living cells in per cent, often relative to untreated cells. For `Nc1ncn(C2O[C@H](CO)[C@@H](O)[C@H]2O)c(=O)n1` (some centres not stated), in [1], the parasite load remaining was 151% (inactive). The viability in [1] amounted to 108%. Further, the fold change in assay [2] (setting [16]) is 0.664 (active); in assay [2] (setting [17]) it was 1.38. For the same compound, the cell count in assay [2] (setting [18]) amounted to 2060; in assay [2] (setting [19]), 3100. In addition, the z-score in [3] (setting [20]) is -0.101 (inactive); in assay [3] (setting [21]), 0.0147.
Turning to `CN(C)CC=CC(=O)Nc1cc2c(Nc3ccc(F)c(Cl)c3)ncnc2cc1OC1CCOC1` (configuration not stated), the liver cell % of control in assay [4] is 39.8% and 42.2% and 47.1%. The parasite % of control in assay [4] was 0.262% (inactive) and 0.42% (inactive) and 32.1% (inactive). Moreover, the fold change in assay [2] (setting [16]) is 0.839 (inactive); in assay [2] (setting [17]), 1.69. Moreover, the cell count came out at 2280 in [2] (setting [18]) and 2710 in assay [2] (setting [19]). The z-score in [3] (setting [20]) is 5.09 (active); in assay [3] (setting [21]) it was 0.143.
By inhibition is commonly meant the share of the control response that was lost under treatment. Take `CN=C(N)NCCCC(N)C(=O)O` (configuration not stated): the inhibition in assay [5] amounted to 9.27%. In assay [6], the score was 2.21. This compound also yielded a rescue above control in assay [7] of -4.19. Also, the cytochrome c release ratio in assay [8] is 0.94. Besides, in [9], the inhibition of aggregation was -4.76%. Besides, the glutamate uptake change in [10] amounted to 3.17%. In assay [11], this compound registered an inclusion score of 2. Further, the aggregation suppression score in assay [12] turned out to be 1.06. The values for the fold change in assay [2] (setting [16]) and in assay [2] (setting [17]) were 0.944 (inactive) and 1.42, respectively. For the same compound, the results for the cell count in [2] (setting [18]) and in assay [2] (setting [19]) were 9430 and 9990, respectively. Further, in assay [13], the z-score was 1.06 (inactive).
As to `CC1(C)S[C@@H]2[C@H](NC(=O)[C@H](NC(=O)N3CCNC3=O)c3ccccc3)C(=O)N2C1C(=O)O` (some centres not stated), the inhibition in assay [5] was determined as 10.9%. In addition, the score in assay [6] was determined as 1.31. The compound also gave a rescue above control in assay [7] of -2.48. Also, the cytochrome c release ratio in [8] turned out to be 1.14. In [9], the inhibition of aggregation was found to be 54.5%. In assay [10], the glutamate uptake change came out at 7.74%. In assay [11], this compound came in with an inclusion score of 2. The compound further gave an aggregation suppression score in [12] of 1.29. Further, the survival in assay [14] is 4.75 (inactive). Further, in assay [1], the parasite load remaining is 188% (inactive) and 42.9% (inactive). In addition, the viability in assay [1] is 87.9% and 114%. Also, the fold change in [2] (setting [16]) is 0.882 (inactive); in assay [2] (setting [17]), 3.93. Besides, the values for the cell count in [2] (setting [18]) and in assay [2] (setting [19]) were 12000 and 13600, respectively.
`CON=C1C[C@]2(C[C@@H]3C[C@@H](C/C=C(\C)C[C@@H](C)/C=C/C=C4\CO[C@@H]5[C@H](O)C(C)=C[C@@H](C(=O)O3)[C@]45O)O2)O[C@H](/C(C)=C/C(C)C)[C@H]1C`: the fold change in [2] (setting [16]) was 1 (inactive); in [2] (setting [17]) it was 0.955. In addition, the cell count in assay [2] (setting [18]) and in assay [2] (setting [19]) was 3250 throughout. For the same compound, the remaining NAD in assay [15] was 10 nM (inactive).
Turning to `CC1(C)S[C@@H]2[C@H](NC(=O)C(C(=O)O)c3ccsc3)C(=O)N2[C@H]1C(=O)O` (some centres not stated), the parasite load remaining in assay [1] is 73.9% (inactive). In assay [1], the viability was found to be 69.2%. Besides, the results for the fold change in [2] (setting [16]) and in [2] (setting [17]) were 0.946 (inactive) and 0.678, respectively. In addition, the cell count was 9480 in assay [2] (setting [18]) and 10000 in [2] (setting [19]). For the same compound, the z-score in assay [3] (setting [20]) is 0.609 (inactive); in assay [3] (setting [21]), 0.365.
Turning to `O=c1c(OC2OC(CO)C(O)C(O)C2O)c(-c2ccc(O)c(O)c2)oc2cc(O)cc(O)c12` (configuration not stated), the fold change in [2] (setting [16]) is 0.911 (inactive) and 0.974 (inactive); in assay [2] (setting [17]), 0.962 and 2.15. In addition, the cell count in assay [2] (setting [18]) was 4950 and 10100; in assay [2] (setting [19]), 5430 and 10300. For the same compound, in assay [13], the z-score was -1.74 (inactive) and 0.575 (inactive).
